# Source: PubChem BioAssay (National Center for Advancing Translational Sciences (NCATS))
# Most compounds without a hit are left out; they make up all but 11% or so of the library.
# ALDH1A1 block = qHTS Assay for Inhibitors of Aldehyde Dehydrogenase 1 (ALDH1A1). Aldehyde dehydrogenase 1A1 (Homo sapiens), P00352. Purified ALDH1A1, NADH fluorescence, propionaldehyde substrate. Potency, µM (titrated, usually from 75.3 µM), inactives show at the top dose activity, negative = inhibition, most hits filed as inhibitors. 220,000 compounds, 7.3% hits;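 note: potency is the fitted concentration of half-maximal effect; plate controls were no enzyme wells and a reference inhibitor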
# Target sequence (P00352 whole entry, looked up): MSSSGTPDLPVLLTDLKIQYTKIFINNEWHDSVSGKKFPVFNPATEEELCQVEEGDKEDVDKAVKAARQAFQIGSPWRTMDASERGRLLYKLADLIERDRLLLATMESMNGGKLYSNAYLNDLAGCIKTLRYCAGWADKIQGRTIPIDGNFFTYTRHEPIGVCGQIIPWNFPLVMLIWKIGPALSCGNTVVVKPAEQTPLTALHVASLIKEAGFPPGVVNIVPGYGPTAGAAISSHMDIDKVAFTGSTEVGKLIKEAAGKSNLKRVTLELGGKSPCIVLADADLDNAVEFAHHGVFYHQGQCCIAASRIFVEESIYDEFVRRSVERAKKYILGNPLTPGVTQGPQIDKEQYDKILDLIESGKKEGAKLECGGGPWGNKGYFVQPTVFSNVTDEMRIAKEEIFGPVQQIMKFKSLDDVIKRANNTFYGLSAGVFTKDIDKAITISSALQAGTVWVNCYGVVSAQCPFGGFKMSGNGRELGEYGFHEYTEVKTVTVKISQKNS
# PNC assembly inh = High Content Assay for Compounds that inhibit the Assembly of the Perinucleolar Compartment. PC3M PTB-GFP, PNC prevalence imaging, 16 h; active compounds read low. activity change (PNC), negative = inhibition, % at 10 µM. 140,000 compounds, 3.1% hits. AID 2417, 2010;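 active = readout at or below -70, meaning at least 70% loss of cells showing the perinucleolar compartment, a nuclear body marking cancer cells; inconclusive = readout between -30 and a set limit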;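 note: plate controls were DMSO wells for no effect and camptothecin positive control wells for full effect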
#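 Read-out is percentage of cells bearing a perinucleolar compartment, from automated 20x imaging of fixed, Hoechst-stained PC3M PTB-GFP cells. Cells were seeded 4 h, then exposed 16 h to compound (23 nl of library stock) in duplicate plates.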
# HPGD block = qHTS Assay for Inhibitors of HPGD (15-Hydroxyprostaglandin Dehydrogenase) | purified HPGD, NADH fluorescence kinetic, PGE2 substrate | Potency, µM, for inactives: at the highest dose activity change, negative = inhibition, hits mostly inhibitors | 150,000 compounds, 4.3% hits | AID 894, 2007; note: potency is the fitted concentration of half-maximal effect
#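 20 nM HPGD preincubated 15 min at room temperature with compound in 50 mM Tris-HCl pH 8, 0.01% Tween 20. Started with 1 mM NAD+ and 30 uM prostaglandin E2; NADH fluorescence (360/450 nm) read 5 times over 30-s intervals, last minus first.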
# * marks the source's active call; other numbers are inactive results; ? = inconclusive; / = no result given; [ ] = another dose, or the depositor's remark. Unless noted, calls come from the whole dose curve; as a rule, active = well fitted inhibition curve with a large enough effect (not every such curve was filed as active); inconclusive = small, poorly fitted or top-dose-only effect, or another doubt; inactive = no such curve, though single readings can be large or run the other way. Unless noted, % is set by controls: 0 for no effect and ±100 for the full control effect.
SMILES,ALDH1A1 block,PNC assembly inh,HPGD block
O=C(O)C1CC=CCC1C(=O)Nc1ccccc1 (stereo not drawn),-11.4%,-20.0,-0.2%
CC(C)N(Cc1cn(C)nc1-c1cccc(Cl)c1)Cc1nccn1C,11.5%,/,/
N#CC1=C(N)SC(N)=C(C#N)C1CCC1CCCCC1,14.1µM*,-27.8,15.8µM*
O=C(c1ccccc1)N1CCCc2ccccc21,-7.1%,18.1,-15.1%
CC1C/C(=C/c2cccs2)C(=O)/C(=C/c2cccs2)C1 (stereo not drawn),-6.6%,-113.4*,-12.1%
Cc1cc(C)c2c(N)c(S(=O)(=O)Cc3ccccc3)sc2n1,-13.9%,3.1,22.4µM*
Cc1ccc2c(C(=O)CN3CCCCC3CCO)c(C)[nH]c2c1 (stereo not drawn),?,3.7,-7.8%
CCN1CCC(=NNC(=O)CC23CC4CC(CC(C4)C2)C3)CC1,1.78µM*,-14.1,-12.8%
C[C@@]12CC[C@@H]3[C@H](CCC4=CC(=O)CC[C@]43C)[C@@H]1CC[C@@H]2C(=O)Cn1cnc2c(=S)nc[nH]c21,-1.3%[13.5 µM],/,-0.5%
C=C1c2cccc(O)c2C(O)=C2C(=O)[C@]3(O)C(O)=C(C(N)=O)C(=O)[C@@H](N(C)C)[C@@H]3[C@@H](O)[C@H]12,-2.1%,/,/
S=c1[nH]nc([C@@H]2C[C@H]2c2ccccc2)n1-c1ccccc1,?,?,25.1µM*
Cc1ccc2c(CN3CCN(S(=O)(=O)c4ccc5c(c4)OCCO5)CC3)cc(=O)oc2c1C,0.9%,-2.1,-15.3%
O=c1c2ccccc2nnn1CSc1nnc(-c2cccnc2)n1-c1ccccc1F,?,5.4,/
COCCN(C(=O)Cc1cccs1)C(C(=O)NCc1ccc(OC)cc1)c1ccccc1 (stereo not drawn),25.1µM*,?,-6.2%
COC(=O)c1ccccc1NS(=O)(=O)c1cn(C)c(=O)n(C)c1=O,-2.9%,22.8,-3.0%
CCOc1ccc2nc(NS(C)(=O)=O)sc2c1,?,26.4,28.2µM*
C=CC(C1=CC(=O)C=CC1=O)c1ccccc1 (stereo not drawn),-13.0%,/,-9.2%
Cc1c(C#N)c(SCC(N)=O)nc2c1CCCC2,-0.6%,-27.2,-8.5%
O=C(CCCc1nc2ccccc2s1)NC(c1ccccc1)c1ccccc1,-1.3%,32.9,-3.7%
C/C(CC(=O)Nc1ccc(C)c(Cl)c1)=N\NC(=O)c1ccco1,4.1%,/,/
Cn1cc(Cl)c(C(=O)N2CCN(c3ncccn3)CC2)n1,-5.8%,76.1,-6.5%
Cc1ccc(N2C(=O)CC(Sc3ccccc3C(=O)O)C2=O)cc1C (stereo not drawn),0.447µM*,/,/
CCOC(=O)N1CCN(c2c(NCCCN3CCCCCC3)c(=O)c2=O)CC1,11.9%,-16.3,-10.1%
Nc1nc(CCOc2ccc(F)cc2)cs1,12.1%,/,/
CCOC(=O)Cc1csc(N)n1,5.6%,?,-9.8%
SMILES,ALDH1A1 block,PNC assembly inh,HPGD block
CCN1CCN(c2ncc(C(=O)Nc3ccccc3C(=O)OC)c3ccccc23)CC1,-7.3%,21.2,-22.2%
CCCCCNC1=CC(=O)CC(c2ccccc2)C1 (stereo not drawn),?,-83.5*,-20.4%
Cc1cc(C)c2c(=O)n(CC(=O)N3CCC(Cc4ccccc4)CC3)sc2n1,7.08µM*,55.2,4.47µM*
Cc1nn(-c2ccccc2)c(N)c1C1(O)C(=O)Nc2ccccc21 (stereo not drawn),8.2%,/,/
COC(=O)/C=C/c1cccc([C@H]2[C@@H]3C=CC[C@@H](C)[C@@H]3C(=O)N2Cc2ccccc2)c1,?,/,-14.3%
COc1ccc(N(Cc2nnc3n2CCCCC3)C(=O)Nc2ccccc2)cc1,7.9%,/,/
COCCn1nnnc1C(c1cc2cc(C)ccc2[nH]c1=O)N1CCCCCC1 (stereo not drawn),25.1µM*,30.5,-19.2%
CCCc1nc(SCc2cccnc2)c2c(=O)n(C)c(=O)n(C)c2n1,?,-21.8,-4.7%
CC(NC(=O)COC(=O)Cc1ccsc1)C1CC2CCC1C2 (stereo not drawn),-1.6%,4.0,28.2µM*
CCOC(=O)CC1=NN(c2ccccc2)C(=O)/C1=C\c1ccc(N(C)C)cc1,5.01µM*,30.9,-26.2%
CCOc1ccc(-n2nnnc2SCC(=O)N2CCOCC2)cc1,-2.3%,?,-5.9%
CSc1nc2ccc(NS(=O)(=O)c3ccc4c(c3)OCCO4)cc2s1,-3.5%,14.7,-22.3%
